About 83,000 compounds went through this panel and 20% of them were active in at least one assay; those are over-represented in the sample as a whole.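 Method: cells in 96-well plates; compound added at one concentration; 48 h incubation; percent growth measured; values under 10 scored active.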 Activity calls are given as the source filed them.
Legend:
Experiment in all cases: NCI-60 one-dose screen, 48 h (100 = growth as untreated, 0 = no growth, -100 = all killed)
Settings in all cases: 10 µM unless noted
[1] = system: SK-MEL-2 melanoma
[2] = system: EKVX NSCLC
[3] = system: SN12C renal
[4] = system: UO-31 renal
[5] = system: TK-10 renal
[6] = system: ACHN renal
[7] = system: A498 renal
[8] = system: CCRF-CEM leukemia
[9] = system: MOLT-4 leukemia
[10] = system: CAKI-1 renal

Measured: growth

COc1ccc(C2c3[nH]c4ccc(Cl)cc4c3CCN2c2oc(CO)nc2C#N)cc1 (stereo unspecified)
inactive: [1] 81.6% | [2] 59.4% | [3] 66.4% | [4] 54% | [5] 93.9% | [6] 45.3% | [7] 68.7% | [8] 37.3% | [9] 29.3%

O=C(/C=C/C=C/c1csc(Br)n1)NO
inactive: [1] 109% | [2] 102% | [3] 95.1% | [4] 71.9% | [5] 86.6% | [6] 92.6% | [10] 83.9% | [7] 92.8% | [8] 43.1% | [9] 75.3%

Cc1[nH]c(C(=O)Nc2ccc(C(N)=O)cc2N2CCOC(C)C2)c(Cl)c1Cl (stereo unspecified)
inactive: [1] 104% | [2] 93.1% | [3] 96.4% | [4] 82.6% | [5] 100% | [6] 88.4% | [7] 72.4% | [8] 99.5% | [9] 96.4%

O=C(O)c1ccc(-n2c(=O)n(-c3cccc(C(F)(F)F)c3)c(=O)c3cc(-c4ccc(F)cc4F)ccc32)cc1
inactive: [8] 19.5%
active: [1] -32% | [2] 5.67% | [3] -5.12% | [4] 8.03% | [5] 4.33% | [6] 1.36% | [7] -20.5% | [9] 4.7%

O=C1[C@@H]2Cc3c([nH]c4ccccc34)[C@@H](c3ccc(Cl)cc3)N2C(=O)CN1C1CCN(Cc2ccccc2)CC1
inactive: [1] 92.7% | [2] 54.6% | [3] 55% | [4] 30.5% | [5] 78.9% | [6] 51.4% | [7] 76.1% | [8] 20.1% | [9] 13.5%

CCCCCCNC(=O)Oc1ccc(/C(=C(/C)c2ccc(Cl)cc2)c2ccc(OCCN3CCCCCC3)cc2)cc1
inactive: [1] 108% | [2] 76.8% | [3] 70% | [4] 51.8% | [5] 95.8% | [6] 87.3% | [7] 74.5% | [8] 46.2% | [9] 33.3%

CC(=O)/C(N=Nc1ccc2oc(=O)ccc2c1)=C(\C)O
inactive: [2] 30.8% | [3] 35.6% | [4] 15.4% | [5] 23.8% | [6] 18.2% | [7] 29.8% | [8] 13.1% | [9] 16.4%
active: [1] 0.338%

Cc1cc(=O)oc2cc(OCCCOc3ccc(/C=C/C(=O)Nc4ccc(Br)cc4)cc3)ccc12
inactive: [1] 91.1% | [2] 91.6% | [3] 89.9% | [4] 82.3% | [5] 78.9% | [6] 46.7% | [7] 82.9% | [8] 83.6% | [9] 96.4%

CNC(=O)c1cc(Oc2ccc3c(c2)sc2nc(-c4ccc(N(C)C)cc4)cn23)ccn1
active: [7] 7.34% | [8] 9.49%
inactive: [1] 59.7% | [2] 53.8% | [3] 43% | [4] 33% | [5] 77.2% | [6] 21.7% | [9] 15.1%

O=C(CSc1nnc(-c2ccc(Cl)cc2)n1-c1ccccc1)Nc1cccc(F)c1
inactive: [1] 88.4% | [2] 42.2% | [3] 13.7% | [7] 57.9% | [8] 91.3% | [9] 85.8%
active: [4] -15.2% | [5] -14.7% | [6] -31.8%

C#CCOc1ccccc1C(OC(=O)c1ccccc1)C(=O)NC(C)(C)C(C)(C)C (stereo unspecified)
inactive: [1] 90.6% | [2] 75.3% | [3] 95.7% | [4] 62.7% | [5] 101% | [6] 97.2% | [7] 120% | [8] 79.5% | [9] 40.6%

CCOC(=O)c1cnc2c(-c3ccc(Cl)c(Cl)c3)cnn2c1
inactive: [1] 83.9% | [2] 81.3% | [3] 95.7% | [4] 80.2% | [5] 117% | [6] 104% | [7] 82.8% | [8] 68.4% | [9] 62.3%

CCCN1C=C/C(=C\C(=O)n2ccc3ccccc32)c2ccccc21
inactive: [1] 105% | [2] 56.5% | [3] 84.1% | [4] 53% | [5] 105% | [6] 82.8% | [7] 92.9% | [8] 73.3% | [9] 76.5%

N#C/C(=C\c1ccc(-c2ccc(Cl)cc2)o1)C(=O)Nc1ncc(Cc2ccc(Br)cc2)s1
active: [3] -29.9% | [5] -35.6% | [6] -34.6% | [7] -25.5%
inactive: [1] 83.1% | [2] 19.6% | [4] 52.9% | [8] 34.8% | [9] 55.8%

CCCCN1C(=O)/C(=c2\sc3n(c2=O)C2C(NN=3)N(CC)C(=O)N2CC)c2cccc(C)c21 (stereo unspecified)
active: [7] 5.04%
inactive: [1] 97.6% | [2] 46.6% | [3] 62% | [4] 54.7% | [5] 82.9% | [6] 47.2% | [8] 18.7% | [9] 45.1%

CN1CCN(c2ccc(Nc3nc(NCCNC(=O)c4ccccc4)c4sccc4n3)cc2)CC1
inactive: [1] 96.6% | [2] 97.3% | [3] 74% | [4] 66% | [5] 137% | [6] 54.6% | [7] 130% | [8] 27.9% | [9] 13.9%

Cn1cc(C2=C(c3coc4cc(Br)ccc34)C(=O)NC2=O)c2ccccc21
inactive: [1] 96.5% | [2] 67% | [3] 95.7% | [4] 52.5% | [5] 101% | [6] 88.2% | [7] 79.8% | [8] 62.5% | [9] 52.9%

CCS(=O)(=O)Nc1ccc(C(=O)CC2(O)C(=O)Nc3ccccc32)cc1 (stereo unspecified)
inactive: [1] 113% | [2] 91.8% | [3] 97.4% | [4] 67.7% | [5] 122% | [6] 95.3% | [10] 82.6% | [7] 103% | [8] 99.7% | [9] 102%

Cc1ccc2c(n1)C(=O)C(Cl)=C(Nc1cccc(C(F)(F)F)c1)C2=O
inactive: [1] 99.7% | [2] 58.1% | [3] 85.8% | [5] 127% | [7] 86%
active: [4] -67.7% | [6] -96.2% | [8] 4.32% | [9] 6.52%

CCCc1[nH]c(-c2cc(N)ccc2Cl)c2c1C(=O)CCCC2
inactive: [1] 95.5% | [2] 90.3% | [3] 92.1% | [4] 78.3% | [5] 107% | [6] 107% | [7] 108% | [8] 96.2% | [9] 88.6%

COc1ccc(-c2c3c(cn2Cc2cccc(OC)c2)-c2oncc2CCC3)cc1
inactive: [1] 96.2% | [2] 97.6% | [3] 96.6% | [4] 81% | [5] 106% | [6] 102% | [7] 96.8% | [8] 96.8% | [9] 98.6%

C#CCN(C)CCCOc1ccc(NC(=O)CCCCCCCCC(=O)NO)cc1Cl
inactive: [1] 96.7% | [2] 68.8% | [3] 95.9% | [4] 51.7% | [5] 63.1% | [6] 80.4% | [10] 78.6% | [7] 81.1% | [8] 30.5% | [9] 43.2%

CN1CCN(CCCCCC(=O)Nc2nc(-c3cccc(NS(=O)(=O)c4cccc5c(N(C)C)cccc45)c3)cs2)CC1
inactive: [1] 102% | [2] 74.7% | [3] 70.6% | [4] 75.1% | [5] 119% | [6] 88.4% | [7] 88.6% | [8] 59.8% | [9] 39.5%

Cc1csc(/N=C(N)/N=C(\N)c2cccs2)n1
inactive: [1] 106% | [2] 94.2% | [3] 110% | [4] 81.5% | [5] 174% | [6] 107% | [7] 120% | [8] 110% | [9] 106%

CN1CCN(c2ccc(Nc3nc(NCCCNS(=O)(=O)c4cccc5ccccc45)c4sccc4n3)cc2)CC1
inactive: [2] 36.1%
active: [1] -81.7% | [3] -3.36% | [4] -51.1% | [5] -40.6% | [6] -23.8% | [10] -52.7% | [7] -70.5% | [8] 7.22% | [9] -3.37%

C#Cc1nc(C(=O)NCCCCCCC(=O)NO)cs1
active: [1] 8.08% | [4] -91.3% | [6] -86.5% | [10] -80.2% | [7] -95.1% | [8] -41.4% | [9] -26.1%
inactive: [2] 53.5% | [3] 36.7%

CCCCCCN1C=C/C(=C\C(=O)n2ccc3ccccc32)c2ccccc21
inactive: [1] 76% | [2] 36.3% | [3] 67.6% | [4] 52% | [6] 66.3% | [10] 61% | [7] 97.5% | [8] 54.8% | [9] 62%

Cc1ccccc1NC(=O)Nc1nc2ccc([N+](=O)[O-])cc2s1
inactive: [2] 10.3% | [8] 16.2% | [9] 12.5%
active: [1] -9.75% | [3] 6.76% | [4] 9.02% | [6] 3.8% | [10] -19.4% | [7] -24.7%

Source: PubChem BioAssay (NCI)
